Measured values from PubChem BioAssay (NCI).
This is part of a sample that, as a whole, favours compounds with a hit. Of some 79,000 tested, about 15% had one in any assay. No stated cut-off is given here; in the data, active means growth inhibition above about 70%; inactive means the rest.

Experiments:
[1] = NCI Yeast Anticancer Drug Screen. Data for the rad50 strain (AID 155);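 further: 0% = growth of vehicle-only cultures of the same strain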; conditions: S. cerevisiae rad50 strain growth inhibition; at 50.0 µM; stronger effect = higher value
Procedure, shortened: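 Growth of the mutant yeast was measured after compound exposure and referenced to vehicle-treated cultures.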

[2] = NCI Yeast Anticancer Drug Screen. Data for the mec2-1 strain (AID 157); conditions: S. cerevisiae mec2-1 strain, at 50.0 µM, stronger effect = higher value
Procedure, shortened: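 Growth inhibition is read against vehicle-treated controls after compound exposure of the mec2-1 yeast strain, which is defective in DNA damage repair or cell cycle control.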

[3] = NCI Yeast Anticancer Drug Screen. Data for the sgs1 mgt1 strain (AID 161);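 further: 0% = growth of cultures given vehicle only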; conditions: S. cerevisiae sgs1 mgt1 strain, at 50.0 µM, stronger effect = higher value
Procedure, shortened: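 Percent growth inhibition was derived by comparing compound-exposed mutant yeast with vehicle-exposed cultures. The strain carries alterations in DNA damage repair.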

[4] = NCI Yeast Anticancer Drug Screen. Data for the cln2 rad14 strain (AID 165);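 further: 0% = growth equal to vehicle treated cultures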; conditions: S. cerevisiae cln2 rad14 strain, at 50.0 µM, stronger effect = higher value
Procedure, shortened: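 Growth inhibition, relative to vehicle-treated controls, is the read-out. The test organism is a yeast strain with defined genetic alterations, cln2 rad14.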

[5] = NCI Yeast Anticancer Drug Screen. Data for the bub3 strain (AID 167); conditions: S. cerevisiae bub3 mutant strain, at 50.0 µM, stronger effect = higher value
Procedure, shortened: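 Whole-cell yeast assay. The mutant strain was incubated with compounds, and growth inhibition was determined by comparison with vehicle-treated cells.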

[6] = NCI Yeast Anticancer Drug Screen. Data for the mlh1 rad18 strain (AID 175); conditions: S. cerevisiae mlh1 rad18 strain growth inhibition; at 50.0 µM; stronger effect = higher value
Procedure, shortened: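 Cells of a genetically altered yeast strain, deficient in DNA damage repair, were treated with compound. Their growth was then compared with that of vehicle-treated cultures to give inhibition.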

Measured: growth inhibition

CCOC(=O)C1SC(=S)N(c2ccccc2)C1N (stereo unspecified)
inactive: [1] -3.75% | [2] 14.6% | [3] 39.8% | [4] -11.6% | [5] -4.45% | [6] 11.8%

CSc1ncc2c(n1)-c1ccccc1OC2N1CCCCC1 (stereo unspecified)
inactive: [1] 9.8% | [2] 13.7% | [3] 7.4% | [4] -3.45% | [5] 23.4% | [6] 38.7%

CCOC(=O)c1c(C)cc2ccccn12
inactive: [1] -11.4% | [2] -12.4% | [3] 0.05% | [4] -26.7% | [5] 8.3% | [6] 11.2%

O=S(=O)(Nc1ccc(C(F)(F)F)cc1)c1ccc(F)cc1
inactive: [1] -5.7% | [2] 7.35% | [3] 26% | [4] 15.9% | [5] -0.95% | [6] 28.1%

O=C1c2ccccc2C(=O)N1CCc1ncc(-c2ccccc2)[nH]1
inactive: [1] -16.4% | [2] 7.85% | [3] -16.1% | [4] 12.4% | [5] 1.1% | [6] 1.9%

COc1ccccc1C1OC2=C(Nc3ccc(Cl)cc3N2)C1=O (stereo unspecified)
inactive: [1] -6.5% | [2] -17.8% | [3] -17.5% | [4] -7% | [5] -23.7% | [6] -2.95%

O=C1NC(O)c2cccc([N+](=O)[O-])c2O1 (stereo unspecified)
inactive: [1] 19.4% | [2] 9.1% | [3] 15% | [4] 65.5% | [5] -14.8% | [6] 30.8%

CC(=O)NC(c1ccc(Cl)cc1)(c1ccc(Cl)cc1)C(Cl)(Cl)Cl
inactive: [1] -18.6% | [2] -35% | [3] -7.4% | [4] 8.5% | [5] 10.4% | [6] -3.25%

CC(=O)Nc1ccc(NC(=O)c2cccc3ccccc23)cc1
inactive: [1] -5.1% | [2] 13% | [3] 13.8% | [4] -12.8% | [5] 35.4% | [6] 32.1%

Cc1ncc([N+](=O)[O-])n1CCSC(N)=O
inactive: [1] -6.75% | [2] -13.6% | [3] -11.2% | [4] 11.4% | [5] 16.8% | [6] 33.5%

COC(=O)C1CC=CCC1 (stereo unspecified)
inactive: [1] 23.1% | [2] -8.05% | [3] 6.85% | [4] 14.2% | [5] 1.15% | [6] 32.4%

Oc1cc2nc3ccccc3nc2c2ccc(Br)cc12
inactive: [1] -12.8% | [2] -7.45% | [3] 7.7% | [4] -44.6% | [5] -17.7% | [6] -14.1%

CCC(=O)OCCN(C)C
inactive: [1] -28% | [2] -50.4% | [3] 0.65% | [4] 10.8% | [5] -19.3% | [6] -8.35%

C1=CCC(C(Nc2nncs2)Nc2nncs2)CC1 (stereo unspecified)
inactive: [1] 6.25% | [2] 3.95% | [3] 19.6% | [4] 7.05% | [5] -24.9% | [6] 9.25%

FC(F)(F)c1nc(=S)c2cn[nH]c2[nH]1
inactive: [1] 4.35% | [2] 31.1% | [3] 8.45% | [4] -12.2% | [5] 35.5% | [6] -5.3%

Clc1ccc(CSC2=NCCN2)cc1Cl
inactive: [1] -17% | [2] -26.4% | [3] -21.9% | [4] -24.4% | [5] -14% | [6] 12.8%

O=C(O)CCc1nc(-c2ccccc2-n2cccc2)no1
inactive: [1] -43.8% | [2] -36.1% | [3] -30.4% | [4] 38.2% | [5] -15.4% | [6] 8.2%

COC(=O)NN(C(=O)OC)C12CCCCC1N(C(=O)OC)N(C(=O)OC)c1c2ccc2cc(OC)ccc12 (stereo unspecified)
inactive: [1] 24.4% | [2] -0.7% | [3] 7.65% | [4] -14.1% | [5] 4.2% | [6] 10.9%

CC(C)(C)c1ccc(Sc2cccc3c2C(=O)c2c(Cl)cccc2C3=O)cc1
inactive: [1] -11.3% | [2] -4.1% | [3] -27.1% | [4] -8.1% | [5] 0.55% | [6] -0.85%

COc1ccc(C2C(Cl)C(=O)N2NC(=O)Cc2ccccc2)cc1 (stereo unspecified)
inactive: [1] -10.6% | [2] -11.9% | [3] -7.3% | [4] 8.95% | [5] -10.9% | [6] 12.6%

Cc1cc(C2(O)CCCc3ccccc32)[n+]([O-])cc1C (stereo unspecified)
inactive: [1] -17.3% | [2] -2.9% | [3] -9.4% | [4] -4.8% | [5] 0.75% | [6] 2.75%
